# Measured values taken from PubChem BioAssay AID938 (National Center for Advancing Translational Sciences (NCATS), 2007).
# Where “and” joins values, the source holds several entries; their conditions need not be identical. Equal values may be shown once. Among all 73,000 compounds or so, about 1,800 (2.5%) were called active. Where a call stands in place of a potency, no number is given. Not shown: some 13% with an inconclusive outcome. The sample as a whole holds a higher share of actives than the screen did. A number with no mark means an inactive call. Calls follow the shape of the dose curve; as a rule, active = well fitted activation curve with a large enough effect; inconclusive = small, poorly fitted or top-dose-only effect; inactive = no such curve, though single readings can be large or run the other way.
# Test: qHTS Assay for Agonists of the Thyroid Stimulating Hormone Receptor: Activators of Intracellular cAMP Concentrations in Parental HEK 293; also: nearly all actives have a fitted effect of over 55% in size
# Settings: parental HEK293 CNG cAMP sensor, membrane potential fluorescence; series mostly up to 57.1 µM
# Method in brief: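 Counterscreen for endogenous-receptor signalling: CNG-channel HEK 293 cells report cAMP rise by membrane depolarization. After 60 min dye equilibration with 100 uM RO 20-1724, compounds incubated 30 min before bottom-read fluorescence at 590 nm.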
# Potency is read from the fitted curve at half-maximal effect.
Compound,Potency,activation
CCS(=O)(=O)N1CCN(C(=O)c2cccs2)CC1,inactive,
O=C1C[C@@H](O)[C@@H](O)[C@H]2[C@@H]3C(=O)N(Cc4ccc5c(c4)OCO5)C(=O)[C@@H]3CC[C@H]12,,0.478% [at 11.4 µM] and -2.17% [at 11.4 µM]
COc1ccc2[nH]c(=O)c(CN(CC3CCCO3)C(=O)Nc3ccccc3)cc2c1 (configuration not stated),inactive,
C=CCOc1ccc(/C=N/n2cncn2)cc1OC,inactive,
O=C(Nc1ccccc1N1CCN(c2ccccc2)CC1)c1cccc(F)c1,3.98 µM (active),
C=CCOC(=O)C(C(C)=O)C(NC(=O)OC)c1ccccc1 (configuration not stated),,4.24% [at 11.4 µM]
CS(=O)(=O)N1CCN(C(=O)c2cc3ccccc3oc2=O)CC1,inactive,
N#Cc1cc2[nH]c(=O)c(=O)[nH]c2cc1[N+](=O)[O-],inactive,
CC(C)CO,inactive,
COc1ccc(C(=O)N2CCC3(CCCN(C(c4ccccc4)c4ccccc4)C3)CC2)cc1,inactive,
Cc1noc(C)c1S(=O)(=O)N(CC(=O)Nc1ccc2c(c1)OCCO2)c1ccc(C(C)C)cc1,inactive,
CCCC(=O)C1=C(N(C)c2ccccc2)CC(C)(C)C(C(=O)OC)C1=O (configuration not stated),inactive,
Cn1cccc1C(=O)N1CCC[C@@]2(CCN(Cc3nccs3)C2)C1,inactive,
O=C(CSc1nnc(-c2cnccn2)n1Cc1ccco1)c1ccc(Cl)c(Cl)c1,25.1 µM (active),
CCn1cc(C(=O)NCc2ccc3c(c2)OCO3)c2cc(OC)c(OC)cc2c1=O,inactive,
CSc1nnc(CNC(=O)c2ccccc2)n1-c1ccc(F)cc1,inactive,
CC1(C)S[C@@H]2[C@@H](NC(=O)[C@@H](N)c3ccccc3)C(=O)N2[C@H]1C(=O)O,inactive,
Cc1ccc(S(=O)(=O)N2CC(=O)Nc3ccccc32)cc1C,,-6.15% [at 11.4 µM]
CN(C(=O)CSc1nnnn1-c1ccccc1)C1CCCCC1,inactive,
Cc1cc(/C=N/n2cnnc2)c(C)n1-c1cccc(C(=O)O)c1,inactive,
Cn1c2c(c(=O)n(C)c1=O)CN(Cc1ccco1)CN2,inactive,
CC(=O)N1CCC2(CCCN(Cc3ccc(C#N)cc3)C2)CC1,inactive,
O=P(O)(CN1CCCCC1)CN1CCCCC1,inactive,
COc1ccccc1Oc1ccc(S(=O)(=O)Nc2cccnc2)cc1,inactive,

Compound,Potency,activation
COC(=O)[C@H](C)[C@H]1C[C@]1(C)[C@H](NC(=O)OCc1ccccc1)c1ccccc1,2 µM (active),
CC(C)(C)n1nc2c(c1NC(=O)c1ccc(S(=O)(=O)N3CCCC3)cc1)CS(=O)C2 (configuration not stated),inactive,
CCOC(=O)N1CCN(C(=O)c2ccc(CN(c3ccc(C)c(C)c3)S(C)(=O)=O)cc2)CC1,inactive,
COc1ccccc1C(=O)C(O)c1ccccc1OC (configuration not stated),inactive,
CC(C)[C@H](NC(=O)Nc1ccc(S(N)(=O)=O)cc1)C(=O)O,inactive,
COc1ccccc1N(C(=O)Cn1nnc2ccccc21)C(C(=O)NCc1ccco1)c1ccc(C)o1 (configuration not stated),3.98 µM (active),
O=C(COc1ccc2c3c(c(=O)oc2c1)CCC3)NC1CCCCC1,inactive,
COC(=O)c1ccccc1NC(=O)Cn1nc(C(F)(F)F)c2c1CCC2,25.1 µM (active),
CC1CCN(Cc2nc3c(c(=O)n(C)c(=O)n3C)n2CCc2ccccc2)CC1,5.01 µM (active),
O=C(CSc1nnc(-c2ccco2)n1CC1CCCO1)c1ccccc1 (configuration not stated),inactive,
N[C@@H](C(=O)O)c1ccc(P(=O)(O)O)cc1,inactive,
O=C(CSc1nnc(-c2ccccc2)o1)N1CCOCC1,inactive,
c1ccc(-c2cc(-c3nnc4sc(-c5ccccn5)nn34)[nH]n2)cc1,25.1 µM (active),
O=C(Nc1nc(-c2ccc3c(c2)OCO3)cs1)c1ccncc1,20 µM (active),
CC(C)CC1(C(=O)NCc2ccccn2)C=CCN1C(=O)c1ccccc1 (configuration not stated),25.1 µM (active),
COC(=O)C1C(=O)c2c([nH]c(C(=O)OCCSC)c2C)CC1C (configuration not stated),inactive,
COc1ccc(C)c(Cn2c(-c3nonc3N)nc3ccccc32)c1,25.1 µM (active),
Cc1ccc(C(C(=O)NC2CCCCC2)N(C(=O)c2csnn2)C2CC2)o1 (configuration not stated),inactive,
COc1ccc(NS(=O)(=O)c2ccc(NC(=O)C(C)(C(F)(F)F)C(F)(F)F)cc2)nn1,inactive,
COCCNc1cc(-c2c(C)noc2C)ncn1,inactive,
CCN1CCCC1CNc1ncnc2c1[nH]c1ccc(F)cc12 (configuration not stated),inactive,
CCOC(=O)c1ccc(NC(=O)CS(=O)(=O)c2cn(CC)c3ccccc23)cc1,inactive,
CCc1ccc(NC(=O)CSc2nnc(-c3cnccn3)n2Cc2ccco2)cc1,inactive,
